The text below walks through data of PubChem BioAssay (NCI).

This is part of a sample that, as a whole, favours compounds with a hit. Of some 83,000 tested, about 20% had one in any assay.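 Single-dose data. Exposure time 48 hours. Values below 10 considered active.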 A number with no mark means an inactive call. Calls of active or inactive are those of the source.

Among the test systems are NCI-H23 lung; NCI-H226 lung; NCI-H322M lung; HOP-62 NSCLC; NCI-H460 lung; HOP-92 NSCLC; NCI-H522 lung; A549/ATCC NSCLC; 786-0 renal; COLO 205 colon; DU-145 prostate; K-562 leukemia; MALME-3M melanoma; MDA-MB-231 breast; RXF 393 renal; SF-268 CNS; SF-295 CNS; SF-539 CNS; UACC-257 melanoma; M14 melanoma.
Test in all cases: NCI-60 one-dose screen, 48 h (100 = growth as untreated, 0 = no growth, -100 = all killed)
Conditions in all cases: 10 µM unless noted

Turning to `CC1(COc2ccc3c(c2)ncn3-c2ccc3cccc(N4CCC(N)CC4)c3n2)COC1`, the growth in the experiment on NCI-H23 lung was 20.6%; in the experiment with NCI-H226 lung, 19.9%; in the experiment with NCI-H322M lung, 41.1%; in the experiment on HOP-62 NSCLC it was 2.15% (active); with NCI-H460 lung, -33% (active); in the experiment with HOP-92 NSCLC it was 63.3%. In addition, the growth in the experiment with NCI-H522 lung is -36.9% (active); in the experiment on A549/ATCC NSCLC, -35.2% (active); with 786-0 renal, -33.2% (active); with COLO 205 colon it was -66.5% (active); with DU-145 prostate it was 15.9%; in the experiment with K-562 leukemia it was 0.523% (active). The growth in the experiment on MALME-3M melanoma was 20.8%; in the experiment with MDA-MB-231 breast it was 4.69% (active); with RXF 393 renal, -58.6% (active); in the experiment on SF-268 CNS it was 9.66% (active); in the experiment with SF-295 CNS, 59.8%; in the experiment with SF-539 CNS, -82.3% (active). Moreover, the growth was -50.3% (active) with UACC-257 melanoma and 2.82% (active) with M14 melanoma.

Consider `Cc1ccc(NC(=O)Nc2ccc(Nc3ncnc4sc5c(c34)CCOC5)cc2)cc1Cl`, for which the growth in the experiment with NCI-H23 lung was 99.9%; in the experiment with NCI-H226 lung it was 94.9%; in the experiment on NCI-H322M lung, 103%; with HOP-62 NSCLC, 74.6%; in the experiment with NCI-H460 lung, 108%; with HOP-92 NSCLC, 91.6%. The growth is 60.9% with NCI-H522 lung; 85.8% in the experiment with A549/ATCC NSCLC; 110% in the experiment with 786-0 renal; 102% in the experiment on COLO 205 colon; 114% in the experiment on DU-145 prostate; 108% in the experiment on K-562 leukemia. Also, the growth is 98.2% in the experiment on MALME-3M melanoma; 88.5% in the experiment with MDA-MB-231 breast; 95.5% with RXF 393 renal; 103% in the experiment on SF-268 CNS; 96% in the experiment on SF-295 CNS; 84.4% in the experiment with SF-539 CNS. In addition, the growth in the experiment with UACC-257 melanoma is 88.8%; in the experiment on M14 melanoma, 99.1%.

On to `c1cn2cc(-c3ccc4cn[nH]c4c3)nc(Nc3ccc(N4CCOCC4)cc3)c2n1`, for which the growth was 64.8% in the experiment on NCI-H23 lung; 20.8% in the experiment on NCI-H226 lung; 70% in the experiment on NCI-H322M lung; 9.23% (active) with HOP-62 NSCLC; 41.7% with NCI-H460 lung; 39.2% with HOP-92 NSCLC. The growth was 24.4% in the experiment on NCI-H522 lung; 45% in the experiment with A549/ATCC NSCLC; 59.2% in the experiment on 786-0 renal; 61.3% in the experiment on COLO 205 colon; 53.3% with DU-145 prostate; 65.9% in the experiment on K-562 leukemia. The growth is 74.8% with MALME-3M melanoma; 55.1% in the experiment with MDA-MB-231 breast; 12.4% in the experiment with RXF 393 renal; 34.9% in the experiment with SF-268 CNS; 66.4% in the experiment on SF-295 CNS; 46.9% in the experiment on SF-539 CNS. In addition, the figures for the growth with UACC-257 melanoma and in the experiment on M14 melanoma were 62.6% and 55.1%, respectively.

With `CCN1CCN(Cc2ccc(Cc3ncc(F)c(-c4cc(F)c5nc(C)n(C(C)C)c5c4)n3)nc2)CC1`, the growth in the experiment with NCI-H23 lung is 44.3%; with NCI-H226 lung, 34.3%; in the experiment on NCI-H322M lung it was 29.3%; in the experiment with HOP-62 NSCLC it was 44.4%; in the experiment with NCI-H460 lung it was -56.1% (active); in the experiment on HOP-92 NSCLC it was 50%. The growth is 69% with NCI-H522 lung; 28.5% in the experiment with A549/ATCC NSCLC; 46.4% in the experiment with 786-0 renal; 16% in the experiment on COLO 205 colon; 60.4% in the experiment on DU-145 prostate; -29.2% (active) in the experiment on K-562 leukemia. Besides, the growth was 65.9% in the experiment on MALME-3M melanoma; 53.4% in the experiment with MDA-MB-231 breast; -28.2% (active) in the experiment on RXF 393 renal; 54.4% in the experiment with SF-268 CNS; 64.9% in the experiment on SF-295 CNS; 59.8% with SF-539 CNS. Further, the growth with UACC-257 melanoma was 52.8%; in the experiment on M14 melanoma it was 45.2%.

With `O=C(/C=C/c1ccc2c(c1)OCO2)c1c(O)c2ccccc2oc1=O`, the growth in the experiment with NCI-H23 lung is 102%; with NCI-H226 lung it was 107%; with NCI-H322M lung it was 107%; in the experiment with HOP-62 NSCLC it was 80.9%; in the experiment on NCI-H460 lung, 103%; in the experiment with HOP-92 NSCLC, 103%. In addition, the growth in the experiment with NCI-H522 lung was 75.7%; in the experiment on A549/ATCC NSCLC, 76.5%; with 786-0 renal, 99.8%; in the experiment on COLO 205 colon, 99.3%; with DU-145 prostate, 109%; in the experiment on K-562 leukemia, 69.4%. For the same compound, the growth in the experiment with MALME-3M melanoma is 101%; with MDA-MB-231 breast it was 103%; in the experiment with RXF 393 renal it was 135%; in the experiment with SF-268 CNS, 93.6%; in the experiment with SF-295 CNS, 100%; with SF-539 CNS, 105%. Besides, the growth in the experiment on UACC-257 melanoma is 78.1%; with M14 melanoma, 94.9%.

Take `CNC(=O)CN1CCC(Oc2cc3c(Nc4cccc(Cl)c4F)ncnc3cc2OC)CC1`: the growth in the experiment on NCI-H23 lung is 79.7%; with NCI-H226 lung, 76.7%; with NCI-H322M lung it was -5.06% (active); in the experiment on HOP-62 NSCLC it was 38.3%; in the experiment on NCI-H460 lung, 89.9%; in the experiment on HOP-92 NSCLC, 25.1%. Also, the growth with NCI-H522 lung was 5.87% (active); with A549/ATCC NSCLC, 28.3%; in the experiment with 786-0 renal it was 51.8%; in the experiment on COLO 205 colon it was 61.3%; in the experiment with DU-145 prostate, 44.9%; in the experiment on K-562 leukemia it was 60.9%. Further, the growth in the experiment with MALME-3M melanoma was 91.1%; in the experiment with MDA-MB-231 breast, 43.6%; with RXF 393 renal, 24%; in the experiment on SF-268 CNS it was 51%; in the experiment with SF-295 CNS, 76.1%; in the experiment on SF-539 CNS it was 72.8%. For the same compound, the growth in the experiment on UACC-257 melanoma was 74.4%; in the experiment on M14 melanoma, 84.1%.

As to `O=C(Cc1ccc(/C=C/C(=O)c2ncc[nH]2)cc1)Nc1ccc(S(F)(F)(F)(F)F)cc1`, the growth in the experiment with NCI-H23 lung is 68.5%; in the experiment on NCI-H226 lung it was 93.7%; with NCI-H322M lung, 95%; in the experiment on HOP-62 NSCLC it was 93.8%; with NCI-H460 lung, 98.2%; in the experiment with HOP-92 NSCLC, 97%. Further, the growth in the experiment on NCI-H522 lung is 65.8%; with A549/ATCC NSCLC it was 76.7%; with 786-0 renal, 88.5%; in the experiment on COLO 205 colon, 82.7%; in the experiment with DU-145 prostate, 78.5%; in the experiment on K-562 leukemia, 17.8%. Further, the growth was 88% with MALME-3M melanoma; 70.4% with MDA-MB-231 breast; 94.7% with RXF 393 renal; 80% in the experiment on SF-268 CNS; 80.8% in the experiment with SF-295 CNS; 93.2% with SF-539 CNS. Moreover, the growth in the experiment on UACC-257 melanoma was 103%; with M14 melanoma, 67.7%.
